PubChem BioAssay (NCI)
“And” between values parts separate entries of the source, which are not always exact repeats. Equal values may be shown once. About 83,000 compounds went through this panel and 20% of them were active in at least one assay; those are over-represented in the sample as a whole.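 Cells were grown in 96-well plates and exposed to the test compound at a single concentration for 48 hours; results are reported as percent growth, with values below 10 considered active.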 The source made the active and inactive calls.

Key:
Assay in all cases: NCI-60 one-dose screen, 48 h (100 = growth as untreated, 0 = no growth, -100 = all killed)
Details in all cases: 10 µM unless noted
SK-MEL-2 melanoma = test system: SK-MEL-2 melanoma
EKVX NSCLC = test system: EKVX NSCLC
SN12C renal = test system: SN12C renal
UO-31 renal = test system: UO-31 renal
TK-10 renal = test system: TK-10 renal
ACHN renal = test system: ACHN renal
CAKI-1 renal = test system: CAKI-1 renal
A498 renal = test system: A498 renal
HL-60(TB) leukemia = test system: HL-60(TB) leukemia
MOLT-4 leukemia = test system: MOLT-4 leukemia
SR leukemia = test system: SR leukemia
RPMI-8226 leukemia = test system: RPMI-8226 leukemia
OVCAR-8 ovarian = test system: OVCAR-8 ovarian
OVCAR-5 ovarian = test system: OVCAR-5 ovarian
SK-OV-3 ovarian = test system: SK-OV-3 ovarian
IGROV1 ovarian = test system: IGROV1 ovarian
OVCAR-3 ovarian = test system: OVCAR-3 ovarian
HS 578T breast = test system: HS 578T breast
CCRF-CEM leukemia = test system: CCRF-CEM leukemia
OVCAR-4 ovarian = test system: OVCAR-4 ovarian

Measured: growth

CC[C@H](C)[C@H]1O[C@]2(C=C[C@@H]1C)C[C@@H]1C[C@@H](C/C=C(\C)[C@@H](O[C@H]3C[C@H](OC)[C@@H](O[C@H]4C[C@H](OC)[C@@H](NC)[C@H](C)O4)[C@H](C)O3)[C@@H](C)/C=C/C=C3\CO[C@@H]4[C@H](O)C(C)=C[C@@H](C(=O)O1)[C@]34O)O2
active: SK-MEL-2 melanoma -54.5% | EKVX NSCLC -40.9% | SN12C renal -47.5% | UO-31 renal -63.2% | TK-10 renal -76% | ACHN renal -33.9% | A498 renal -7.23% | HL-60(TB) leukemia -59.8% | MOLT-4 leukemia -42.3% | SR leukemia -32.4% | RPMI-8226 leukemia -30.7% | OVCAR-5 ovarian -34.5% | SK-OV-3 ovarian -36.6% | IGROV1 ovarian -31.9% | OVCAR-3 ovarian -68.8% | HS 578T breast -42.9%
inactive: CAKI-1 renal 18.7% | OVCAR-8 ovarian 10.7%

O=C(Cc1ccccc1)NC(O)C(Cl)(Cl)Cl (stereo unspecified)
inactive: SK-MEL-2 melanoma 105% | EKVX NSCLC 124% | SN12C renal 99.3% | UO-31 renal 93.8% | TK-10 renal 99.8% | ACHN renal 120% | CAKI-1 renal 108% | A498 renal 104% | HL-60(TB) leukemia 101% | CCRF-CEM leukemia 106% | SR leukemia 101% | RPMI-8226 leukemia 104% | OVCAR-8 ovarian 96.1% | OVCAR-5 ovarian 111% | SK-OV-3 ovarian 106% | IGROV1 ovarian 115% | OVCAR-3 ovarian 124% | HS 578T breast 124%

C=C1C(=O)OC2CC3(C)OC3C3OC3C3=CC(OC3=O)C12 (stereo unspecified)
inactive: SK-MEL-2 melanoma 100% | EKVX NSCLC 111% | SN12C renal 100% and 97.4% | UO-31 renal 44.3% and 44.2% | A498 renal 113% and 106% | SR leukemia 10.7% and 47.9% | RPMI-8226 leukemia 97.9% and 38% | OVCAR-8 ovarian 87.2% and 88.6% | OVCAR-5 ovarian 106% and 104% | OVCAR-4 ovarian 60% and 92.5% | SK-OV-3 ovarian 103% and 106% | IGROV1 ovarian 102% and 107% | OVCAR-3 ovarian 41.8% | HS 578T breast 96.8%
16.7% (inactive) and -22.5% (active): TK-10 renal
active: ACHN renal -5.94% and -29% | CAKI-1 renal 4.76% and 6.96% | HL-60(TB) leukemia -17.4% and 3.33% | CCRF-CEM leukemia -42.4% and -54.4%

Cc1cc(Br)c([N+](=O)[O-])cc1[N+](=O)[O-]
inactive: SK-MEL-2 melanoma 111% | EKVX NSCLC 103% | SN12C renal 101% | UO-31 renal 114% | TK-10 renal 110% | ACHN renal 106% | CAKI-1 renal 88.5% | A498 renal 97.9% | HL-60(TB) leukemia 59.4% | MOLT-4 leukemia 71.1% | SR leukemia 40.4% | RPMI-8226 leukemia 120% | OVCAR-8 ovarian 94.9% | OVCAR-5 ovarian 107% | OVCAR-4 ovarian 113% | SK-OV-3 ovarian 104% | IGROV1 ovarian 110% | OVCAR-3 ovarian 103% | HS 578T breast 105%

O=C(NCCCN1CC1)Nc1cccc2ccccc12
inactive: SK-MEL-2 melanoma 97.1% and 97.9% | EKVX NSCLC 109% and 103% | SN12C renal 94.4% and 97.5% | UO-31 renal 97.7% and 83.7% | TK-10 renal 103% and 93.3% | ACHN renal 93% and 87.6% | CAKI-1 renal 95.8% and 85.1% | A498 renal 124% and 86.9% | HL-60(TB) leukemia 107% | CCRF-CEM leukemia 108% and 86.3% | SR leukemia 102% and 87.1% | RPMI-8226 leukemia 100% and 88.4% | OVCAR-8 ovarian 80.1% and 79.3% | OVCAR-5 ovarian 105% and 113% | OVCAR-4 ovarian 105% and 114% | SK-OV-3 ovarian 101% and 95.8% | IGROV1 ovarian 87.5% and 86.9% | OVCAR-3 ovarian 109% and 113% | HS 578T breast 96.2% and 106%

COCC1OC2OC3C(COC)OC(OC4C(COC)OC(OC5C(COC)OC(OC6C(COC)OC(OC7C(COC)OC(OC8C(COC)OC(OC1C(O)C2O)C(O)C8O)C(O)C7O)C(O)C6O)C(O)C5O)C(O)C4O)C(O)C3O (stereo unspecified) (tested in a mixture with another compound)
inactive: SK-MEL-2 melanoma 65.7% | EKVX NSCLC 105% | SN12C renal 97.6% | UO-31 renal 97.3% | TK-10 renal 146% | ACHN renal 107% | CAKI-1 renal 102% | A498 renal 111% | HL-60(TB) leukemia 132% | SR leukemia 91.3% | OVCAR-8 ovarian 114% | OVCAR-5 ovarian 104% | OVCAR-4 ovarian 111% | SK-OV-3 ovarian 117% | IGROV1 ovarian 184% | OVCAR-3 ovarian 119% | HS 578T breast 105%

Oc1cc(N2CC2)c(O)cc1N1CC1
inactive: EKVX NSCLC 58.4% | SN12C renal 12.7% | CCRF-CEM leukemia 24.7% | SR leukemia 21.6% | OVCAR-8 ovarian 11.2% | OVCAR-4 ovarian 18%
active: SK-MEL-2 melanoma -37.5% | UO-31 renal -36.6% | TK-10 renal -7.44% | ACHN renal 2.38% | CAKI-1 renal -1.5% | A498 renal -75.2% | MOLT-4 leukemia 9.13% | RPMI-8226 leukemia 2.53% | OVCAR-5 ovarian 2.7% | SK-OV-3 ovarian 2.44% | OVCAR-3 ovarian -34.4% | HS 578T breast -17.4%

Nc1c(Cl)c(Cl)nc(C(=O)O)c1Cl
inactive: SK-MEL-2 melanoma 92.5% | EKVX NSCLC 86.5% | SN12C renal 93.6% | UO-31 renal 71.1% | TK-10 renal 99.2% | ACHN renal 88.2% | CAKI-1 renal 90.1% | A498 renal 138% | HL-60(TB) leukemia 62.8% | MOLT-4 leukemia 70.2% | RPMI-8226 leukemia 123% | OVCAR-8 ovarian 94.2% | OVCAR-5 ovarian 111% | OVCAR-4 ovarian 95.4% | SK-OV-3 ovarian 99.9% | IGROV1 ovarian 29.9% | OVCAR-3 ovarian 107% | HS 578T breast 104%

CO[C@H]1[C@H](O[C@@H]2C[C@@H]3C/C=C/C(=O)O[C@@H](CO)C[C@H](O)[C@@H]4C[C@H](C)[C@H](C/C=C\C=C\[C@H](C)C[C@H](C2)O3)O4)O[C@@H](C)[C@H](O)[C@H]1O
inactive: SK-MEL-2 melanoma 68.8% | EKVX NSCLC 28.7% | SN12C renal 62.6% | UO-31 renal 33.3% | TK-10 renal 32.2% | ACHN renal 66.4% | CAKI-1 renal 61.6% | A498 renal 60.6% | CCRF-CEM leukemia 58.7% | MOLT-4 leukemia 43.8% | SR leukemia 85.2% | RPMI-8226 leukemia 28.1% | OVCAR-8 ovarian 42.6% | OVCAR-5 ovarian 71.2% | OVCAR-4 ovarian 30.1% | SK-OV-3 ovarian 54% | IGROV1 ovarian 71% | OVCAR-3 ovarian 60.2% | HS 578T breast 95.1%

C=CC[PH+](c1ccccc1)c1ccccc1.C=CC[PH+](c1ccccc1)c1ccccc1.[Pt+2].[S-]c1ncccn1.[S-]c1ncccn1
active: EKVX NSCLC 2.19% | UO-31 renal -94.5% | TK-10 renal -3.54% | ACHN renal -43.3% | CAKI-1 renal 5.27% | CCRF-CEM leukemia 6.99% | MOLT-4 leukemia 7.91% | RPMI-8226 leukemia 0.618% | OVCAR-8 ovarian 1.96% | OVCAR-3 ovarian -24.5%
inactive: SK-MEL-2 melanoma 75% | SN12C renal 40.3% | A498 renal 103% | SR leukemia 13.5% | OVCAR-5 ovarian 14.3% | OVCAR-4 ovarian 17.6% | SK-OV-3 ovarian 96.3% | HS 578T breast 61.6%

COc1cc2c(cc1OC)-c1c3c(cc4c1[C@@H](C2)N(C)CC4)OCO3
active: UO-31 renal 9.51%
inactive: SK-MEL-2 melanoma 87.9% | EKVX NSCLC 66.7% | SN12C renal 43.8% | TK-10 renal 67.3% | ACHN renal 18.6% | CAKI-1 renal 46.9% | A498 renal 57% | CCRF-CEM leukemia 42.1% | MOLT-4 leukemia 11.9% | SR leukemia 17.2% | RPMI-8226 leukemia 23.9% | OVCAR-5 ovarian 42.5% | OVCAR-4 ovarian 44.2% | SK-OV-3 ovarian 66.5% | OVCAR-3 ovarian 76.1% | HS 578T breast 80.4%

O=C(O)c1ccccc1N(CCO)CCCl
inactive: SK-MEL-2 melanoma 116% | EKVX NSCLC 118% | SN12C renal 98.3% | UO-31 renal 88.2% | TK-10 renal 117% | ACHN renal 95% | CAKI-1 renal 112% | A498 renal 100% | HL-60(TB) leukemia 53.8% | SR leukemia 84.2% | RPMI-8226 leukemia 103% | OVCAR-8 ovarian 101% | OVCAR-5 ovarian 92.3% | OVCAR-4 ovarian 108% | SK-OV-3 ovarian 108% | IGROV1 ovarian 88.6% | OVCAR-3 ovarian 111% | HS 578T breast 120%

C[C@]12CCc3sc(Nc4ccc(OC(F)(F)F)cc4)nc3C1=CC[C@@H]1[C@@H]2CC[C@]2(C)C(=O)CC[C@@H]12
inactive: SK-MEL-2 melanoma 61.8% | EKVX NSCLC 78.4% | SN12C renal 71.2% | UO-31 renal 54.3% | TK-10 renal 98.2% | ACHN renal 71.6% | CAKI-1 renal 60.4% | A498 renal 75% | SR leukemia 16.9% | OVCAR-8 ovarian 66.5% | OVCAR-5 ovarian 91.9% | OVCAR-4 ovarian 64% | SK-OV-3 ovarian 69.9% | IGROV1 ovarian 93.6% | OVCAR-3 ovarian 37.4% | HS 578T breast 38.5%
active: CCRF-CEM leukemia 5.05% | MOLT-4 leukemia 4.15% | RPMI-8226 leukemia 2.88%

C=C[Se]CC(=O)/C=C/c1ccccc1
inactive: SK-MEL-2 melanoma 99.9% | EKVX NSCLC 70.4% | SN12C renal 73.6% | UO-31 renal 39.4% | TK-10 renal 103% | ACHN renal 95.5% | CAKI-1 renal 106% | A498 renal 65.3% | HL-60(TB) leukemia 42.2% | SR leukemia 58.7% | RPMI-8226 leukemia 93.2% | OVCAR-8 ovarian 59.5% | OVCAR-5 ovarian 89.9% | OVCAR-4 ovarian 95.3% | SK-OV-3 ovarian 53% | IGROV1 ovarian 104% | OVCAR-3 ovarian 89.1% | HS 578T breast 66.1%

C=CC1CN2CCC1CC2C(O)c1ccnc2ccccc12 (stereo unspecified)
active: SK-MEL-2 melanoma -4.22%
inactive: EKVX NSCLC 145% | SN12C renal 109% | UO-31 renal 67% | TK-10 renal 142% | ACHN renal 109% | CAKI-1 renal 144% | A498 renal 125% | HL-60(TB) leukemia 225% | MOLT-4 leukemia 258% | SR leukemia 344% | RPMI-8226 leukemia 213% | OVCAR-8 ovarian 127% | OVCAR-5 ovarian 116% | SK-OV-3 ovarian 133% | HS 578T breast 117%
